Test [1] has as its target Nuclear receptor subfamily 1 group I member 3 (Homo sapiens) (UniProt Q14994). As to the kind of experiment: ATG_CAR_TRANS: Attagene TRANS-FACTORIAL HepG2 Assay for human Constitutive Androstane Receptor (CAR) (AID 2282969).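 Note: activators raise reporter mRNA above DMSO so AC50 marks induction.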 To be noted: HepG2 Attagene TRANS-FACTORIAL CAR reporter. In short, it runs like this:
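Steps: transient transfection of HepG2 with multiple GAL4-UAS reporter units; 24 h compound incubation; RNA isolation, RT-PCR, 6-FAM primer extension, HpaI digest; capillary electrophoresis. Gain-of-signal relative to DMSO negative control.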

Test [2] can be described thus: ATG_M_19_TRANS: Attagene TRANS-FACTORIAL HepG2 Assay for M19 Transcription Factor (Internal Marker) (AID 2282974). The note with it: HepG2 Attagene TRANS-FACTORIAL M19 internal marker reporter. In short, it runs like this:
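Background-control readout: after 24 h chemical exposure of transfected HepG2 carrying GAL4-driven reporter units, RNA was reverse-transcribed, amplified, fluorescently labeled and sized by capillary electrophoresis; gain-of-signal fit against DMSO.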

Test [3] is described as follows: ATG_GAL4_TRANS: Attagene TRANS-FACTORIAL HepG2 Assay for GAL4 (Internal Marker) (AID 2282976). To be noted: HepG2 Attagene TRANS GAL4 internal marker reporter. An outline of the steps:
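First, HepG2 cells were transfected with reporter units under GAL4-UAS control. Next, they were treated with chemical for 24 h. Finally, RNA was reverse-transcribed, PCR-amplified, FAM-labelled and resolved by capillary electrophoresis, with induction scored against DMSO.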

The target in test [4] is Oxysterols receptor LXR-beta (Homo sapiens) (UniProt P55055). As to the kind of experiment: ATG_LXRb_TRANS: Attagene TRANS-FACTORIAL HepG2 Assay for human Liver X Receptor beta (LXRb) (AID 2282981). To be noted: HepG2 Attagene TRANS GAL4-LXRb reporter, mRNA. An outline of the steps: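 Measures induction of a Gal4-driven reporter transcript in HepG2 cells expressing an exogenous LXRb-Gal4 fusion. Cells are exposed to compound for 24 h before RNA isolation and RT-PCR with capillary electrophoresis detection.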

In test [5] the target is human Thyroid Receptor alpha (THRa1), THRA (gene 7067) (UniProt P10827). As to the kind of experiment: ATG_THRa1_TRANS: Attagene TRANS-FACTORIAL HepG2 Assay for human Thyroid Receptor alpha (THRa1) (AID 2283014). In short, it runs like this:
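Reporter transcript induction, read by capillary electrophoresis of 6-FAM-labelled RT-PCR products, reflects activity of a transfected THRa1-Gal4 fusion in HepG2 liver cells. Cells were dosed for 24 h; activity was fitted in the positive direction against DMSO.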

A short description of test [6]: TOX21_p53_BLA_p4_viability: Viability Assessment in the Tox21 HCT-116 p53 Agonism Beta-lactamase Assay, Phase 4 (AID 2283597).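 Note: hits lower the luminescence signal meaning cytotoxicity.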 In short, it runs like this:
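Readout: ATP luminescence (CellTiter-Glo), measured 30 min after reagent addition at RT. The reagent followed a 2 h CCF4-AM incubation, and the cells had been exposed to compound for 16 h at 37C.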

Test [7] in a line: ACEA_ER_AUC_viability: ACEA Biosciences xCELLigence Real-Time Cell Analysis on Estrogen Receptor Agonism for Viability (AID 2283782).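 Note: hit means loss of impedance signal meaning reduced cell growth or viability.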 An outline of the steps: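 Continuous-exposure impedance cell analysis uses T-47D cells in charcoal-stripped serum, eight 1:4 dilutions topping at 100 uM final, biological duplicate. Area under the growth curve at 80 h is fitted against DMSO baseline.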

The target in test [8] is Oxysterols receptor LXR-alpha (Homo sapiens) (UniProt Q13133). As to the kind of experiment: ATG_LXRa_TRANS: Attagene TRANS-FACTORIAL HepG2 Assay for human Liver X Receptor alpha (LXRa) (AID 2282980). The note with it: HepG2 Attagene TRANS reporter, LXRa transactivation. An outline of the steps:
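Transfect HepG2 with GAL4-UAS multiplex reporter constructs (TRANS format, chimeric receptor-GAL4); treat 24 h; extract RNA, reverse-transcribe, PCR-amplify, FAM-label, HpaI-digest; resolve fragments by capillary electrophoresis. Upward response vs DMSO.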

Test [9] can be described thus: ATG_M_06_TRANS: Attagene TRANS-FACTORIAL HepG2 Assay for M06 Transcription Factor (Internal Marker) (AID 2282983).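 Note: reporter transcript level by RT-PCR then capillary electrophoresis fluorescence.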 To be noted: HepG2 Attagene TRANS M06 internal marker reporter. An outline of the steps:
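Background control endpoint: reporter mRNA from transiently transfected HepG2 after 24 h dosing, detected by RT-PCR with capillary electrophoresis fluorescence. Analysed for gain versus DMSO.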

Test [10] concerns the target Retinoic acid receptor RXR-alpha (Homo sapiens) (UniProt P19793). As to the kind of experiment: ATG_RXRa_TRANS: Attagene TRANS-FACTORIAL HepG2 Assay for human Retinoid X Receptor alpha (RXRa) (AID 2283012). In short, it runs like this:
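Measures exogenous chimeric NR-GAL4 activity in transfected HepG2 liver cells after 24 h of dosing. Induced reporter mRNA was detected by RT-PCR with capillary electrophoresis, and gain of signal was analysed against DMSO.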

A short description of test [11]: ATG_PPRE_CIS: Attagene CIS-FACTORIAL HepG2 Assay for human Peroxisome Proliferator-activated Response Element (PPRE) (AID 2282958; active = hit-call score of the fitted dose curve at least 0.9, where 1 is the maximum; inactive = score below 0.9). To be noted: HepG2 PPRE cis-element reporter, Attagene transcription factor profiling; actives raise or lower the signal. In short, it runs like this: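 Endogenous PPRE-driven transcription is measured in HepG2 cells carrying transfected multi-reporter constructs. Reporter transcripts are quantified by RT-PCR, HpaI digestion and capillary electrophoresis 24 h after dosing. DMSO baseline, bidirectional fit.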

Test [12] can be described thus: ATG_VDRE_CIS: Attagene CIS-FACTORIAL HepG2 Assay for human Vitamin D Receptor Element (VDRE) (AID 2282968; active = hit-call score of the fitted dose curve at least 0.9, where 1 is the maximum; inactive = score below 0.9). To be noted: HepG2 VDRE cis-reporter transcription, actives raise or lower the signal. An outline of the steps:
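Steps: transfect HepG2 with multiple reporter transcription units; dose chemicals 24 h; isolate RNA; RT-PCR; label with 6-FAM primer extension; HpaI digest; capillary electrophoresis. Curves fitted both directions against DMSO.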

Test [13] deals with human Peroxisome Proliferator-activated Receptor delta (PPARd), PPARD (gene 5467) (UniProt Q03181). As to the kind of experiment: ATG_PPARd_TRANS: Attagene TRANS-FACTORIAL HepG2 Assay for human Peroxisome Proliferator-activated Receptor delta (PPARd) (AID 2283002). An outline of the steps:
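HepG2 cells transiently transfected with multiplexed GAL4-UAS reporter units and exogenous chimeric NR-Gal4 proteins; 24 h compound exposure. Reporter mRNA measured by RT-PCR, 6-FAM labelling, HpaI digestion and capillary electrophoresis; gain of signal versus DMSO.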

Test [14] addresses Peroxisome proliferator-activated receptor gamma (Homo sapiens) (UniProt P37231). As to the kind of experiment: ATG_PPARg_TRANS: Attagene TRANS-FACTORIAL HepG2 Assay for human Peroxisome Proliferator-activated Receptor-gamma (PPARg) (AID 2283007). In short, it runs like this:
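After 24 h of chemical exposure, transfected HepG2 cells carrying PPARγ-Gal4 chimera reporter constructs are lysed for RNA. Reporter transcripts are measured by RT-PCR and capillary electrophoresis with fluorescent labelling, and gain of signal is fitted versus DMSO.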

For test [15], the target named is human Vitamin D Receptor (VDR), VDR (gene 7421) (UniProt P11473). As to the kind of experiment: ATG_VDR_TRANS: Attagene TRANS-FACTORIAL HepG2 Assay for human Vitamin D Receptor (VDR) (AID 2283022). In short, it runs like this: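 Steps: transfect HepG2 with GAL4-UAS-driven reporter constructs; dose compounds 24 h; isolate RNA, reverse-transcribe, PCR-amplify with 6-FAM-labelled primer extension and HpaI digestion; quantify fragments by capillary electrophoresis relative to DMSO.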

Test [16] deals with human RAR-related Orphan Receptor beta (RORb), RORB (gene 6096) (UniProt Q92753). As to the kind of experiment: ATG_RORb_TRANS: Attagene TRANS-FACTORIAL HepG2 Assay for human RAR-related Orphan Receptor beta (RORb) (AID 2283010). In short, it runs like this:
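Transfect HepG2 with multiple GAL4-UAS reporter transcription units; dose chemicals for 24 h; isolate RNA, reverse-transcribe and PCR-amplify reporter sequences; label, digest and resolve fragments by capillary electrophoresis; fit increases relative to DMSO.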

For test [17], the target named is Bile acid receptor (Homo sapiens) (UniProt Q96RI1). As to the kind of experiment: ATG_FXR_TRANS: Attagene TRANS-FACTORIAL HepG2 Assay for Farnesoid X Receptor (FXR) (AID 2282979).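 Note: hits raise reporter mRNA above DMSO so AC50 marks FXR activation.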 The note with it: HepG2 Attagene TRANS FXR-GAL4 reporter transcription. In short, it runs like this: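 Transient transfection of HepG2 with multiplexed GAL4-UAS reporter units; exogenous FXR-GAL4 chimera. Dose 24 h → TriZol RNA → oligo(dT) RT → PCR, 6-FAM primer extension, HpaI cut → CE. Gain vs DMSO.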

Test [18] can be described thus: CCTE_Harrill_HTTr_Viability_MCF7: CCTE's 6-hour Cell Viability Assessment for the High-Throughput Transcriptomics (HTTr) Platform, in MCF-7 cells cultured in DMEM + 10% fetal bovine serum, Harrill Lab (AID 2284010; active = hit-call score of the fitted dose curve at least 0.9, where 1 is the maximum; inactive = score below 0.9). In short, it runs like this:
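Read-out is propidium iodide gain of signal by high-content imaging, reflecting membrane integrity loss. Measurements are taken 6 h after dosing, eight concentrations per chemical, with DMSO serving as baseline for bidirectional curve fitting.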

Test [19] can be described thus: CCTE_Harrill_HTTr_Apoptosis_MCF7: CCTE's 6-hour Apoptosis Assessment for the High-Throughput Transcriptomics (HTTr) Platform, in MCF-7 cells cultured in DMEM + 10% fetal bovine serum, Harrill Lab (AID 2284011; active = hit-call score of the fitted dose curve at least 0.9, where 1 is the maximum; inactive = score below 0.9). An outline of the steps:
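MCF-7 (DMEM + 10% FBS), 384-well; 8-pt dilution series, 6 h chemical exposure; caspase-3/7 activation via CellEvent Caspase 3/7 Green, HCI; bidirectional fit vs DMSO.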

Test [20] deals with Glucocorticoid receptor (Homo sapiens) (UniProt P04150). As to the kind of experiment: ATG_GR_TRANS: Attagene TRANS-FACTORIAL HepG2 Assay for human Glucocorticoid Receptor (GR) (AID 2282978).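 Note: activators score as hits since higher reporter transcript over DMSO is fitted.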 The note with it: HepG2 Attagene TRANS GR reporter, mRNA transcription. In short, it runs like this:
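Readout is reporter transcript from a chimeric GR-Gal4 acting on GAL4-UAS in transfected human HepG2 liver cells after 24 h exposure, quantified by RT-PCR and capillary electrophoresis. Activation fitted upward against DMSO.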

Results filed as inconclusive are left out. Calls of active or inactive are those of the source. Rule for the calls, unless noted: active = hit-call score of the fitted dose curve at least 0.9, where 1 is the maximum; inconclusive = response in the unintended direction; inactive = score below 0.9.

Among the data in PubChem BioAssay (EPA / NIEHS) are outcome and AC50 values, retold here.

In general, AC50 refers to the concentration at which the activity in the assay is half-maximal.

human Peroxisome Proliferator-activated Receptor delta (PPARd), PPARD (gene 5467), sequence (Q03181 whole entry, looked up, the tested form may be a part): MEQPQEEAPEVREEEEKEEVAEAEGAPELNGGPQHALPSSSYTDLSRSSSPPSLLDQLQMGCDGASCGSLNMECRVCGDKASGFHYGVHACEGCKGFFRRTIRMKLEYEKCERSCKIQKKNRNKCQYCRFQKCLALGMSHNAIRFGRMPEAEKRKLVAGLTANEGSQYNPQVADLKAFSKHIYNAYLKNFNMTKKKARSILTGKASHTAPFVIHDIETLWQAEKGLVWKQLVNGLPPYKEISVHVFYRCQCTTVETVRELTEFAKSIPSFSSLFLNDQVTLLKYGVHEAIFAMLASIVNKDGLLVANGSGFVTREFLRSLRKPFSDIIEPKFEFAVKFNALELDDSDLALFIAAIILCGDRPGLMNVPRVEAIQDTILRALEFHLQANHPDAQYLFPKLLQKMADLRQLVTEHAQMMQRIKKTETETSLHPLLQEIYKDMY
Nuclear receptor subfamily 1 group I member 3 (Homo sapiens), sequence (Q14994 whole entry, looked up, the tested form may be a part): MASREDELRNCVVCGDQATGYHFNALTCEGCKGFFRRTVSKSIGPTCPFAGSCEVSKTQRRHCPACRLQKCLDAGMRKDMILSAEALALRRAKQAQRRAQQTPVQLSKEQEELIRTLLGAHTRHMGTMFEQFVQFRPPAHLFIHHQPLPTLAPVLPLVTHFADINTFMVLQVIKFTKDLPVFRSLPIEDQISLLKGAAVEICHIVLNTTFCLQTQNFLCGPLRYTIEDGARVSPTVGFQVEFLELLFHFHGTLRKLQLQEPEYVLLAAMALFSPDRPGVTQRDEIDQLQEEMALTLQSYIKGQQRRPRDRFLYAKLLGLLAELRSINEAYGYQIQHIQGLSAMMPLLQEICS
Oxysterols receptor LXR-alpha (Homo sapiens), sequence (Q13133 whole entry, looked up, the tested form may be a part): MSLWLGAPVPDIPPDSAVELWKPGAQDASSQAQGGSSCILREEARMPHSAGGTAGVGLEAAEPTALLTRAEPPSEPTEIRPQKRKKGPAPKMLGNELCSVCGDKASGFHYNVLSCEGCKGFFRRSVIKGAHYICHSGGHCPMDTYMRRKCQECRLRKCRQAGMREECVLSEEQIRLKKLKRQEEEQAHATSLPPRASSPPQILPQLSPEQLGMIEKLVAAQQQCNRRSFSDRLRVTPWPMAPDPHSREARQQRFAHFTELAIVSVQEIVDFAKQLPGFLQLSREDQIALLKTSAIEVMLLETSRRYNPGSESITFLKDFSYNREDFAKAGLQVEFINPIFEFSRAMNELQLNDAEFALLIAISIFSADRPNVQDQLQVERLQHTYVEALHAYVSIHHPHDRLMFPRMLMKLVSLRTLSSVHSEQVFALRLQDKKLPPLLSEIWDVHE
Retinoic acid receptor RXR-alpha (Homo sapiens), sequence (P19793 whole entry, looked up, the tested form may be a part): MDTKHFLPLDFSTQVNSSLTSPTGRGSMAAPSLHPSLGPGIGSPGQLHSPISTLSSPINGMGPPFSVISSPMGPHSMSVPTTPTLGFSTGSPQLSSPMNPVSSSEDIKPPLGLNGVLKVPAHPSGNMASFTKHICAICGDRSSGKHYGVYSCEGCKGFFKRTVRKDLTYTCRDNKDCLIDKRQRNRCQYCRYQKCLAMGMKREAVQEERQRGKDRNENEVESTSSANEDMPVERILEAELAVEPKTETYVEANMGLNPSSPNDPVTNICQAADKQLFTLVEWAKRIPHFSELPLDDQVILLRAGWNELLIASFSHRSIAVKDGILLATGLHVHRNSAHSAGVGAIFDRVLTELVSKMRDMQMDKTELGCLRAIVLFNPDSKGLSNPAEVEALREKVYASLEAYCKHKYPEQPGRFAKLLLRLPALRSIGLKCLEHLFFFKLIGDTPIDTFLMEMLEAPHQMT
Oxysterols receptor LXR-beta (Homo sapiens), sequence (P55055 whole entry, looked up, the tested form may be a part): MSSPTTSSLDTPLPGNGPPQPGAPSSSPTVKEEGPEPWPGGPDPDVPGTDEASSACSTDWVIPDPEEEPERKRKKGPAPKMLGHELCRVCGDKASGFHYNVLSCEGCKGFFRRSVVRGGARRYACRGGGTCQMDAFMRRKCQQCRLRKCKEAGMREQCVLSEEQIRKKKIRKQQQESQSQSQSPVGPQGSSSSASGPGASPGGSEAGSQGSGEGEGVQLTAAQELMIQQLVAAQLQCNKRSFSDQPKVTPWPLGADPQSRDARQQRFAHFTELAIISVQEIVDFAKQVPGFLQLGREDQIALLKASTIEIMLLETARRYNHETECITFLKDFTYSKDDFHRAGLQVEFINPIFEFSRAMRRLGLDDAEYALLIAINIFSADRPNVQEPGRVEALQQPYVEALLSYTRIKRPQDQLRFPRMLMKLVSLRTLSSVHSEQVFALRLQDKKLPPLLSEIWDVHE
human Thyroid Receptor alpha (THRa1), THRA (gene 7067), sequence (P10827 whole entry, looked up, the tested form may be a part): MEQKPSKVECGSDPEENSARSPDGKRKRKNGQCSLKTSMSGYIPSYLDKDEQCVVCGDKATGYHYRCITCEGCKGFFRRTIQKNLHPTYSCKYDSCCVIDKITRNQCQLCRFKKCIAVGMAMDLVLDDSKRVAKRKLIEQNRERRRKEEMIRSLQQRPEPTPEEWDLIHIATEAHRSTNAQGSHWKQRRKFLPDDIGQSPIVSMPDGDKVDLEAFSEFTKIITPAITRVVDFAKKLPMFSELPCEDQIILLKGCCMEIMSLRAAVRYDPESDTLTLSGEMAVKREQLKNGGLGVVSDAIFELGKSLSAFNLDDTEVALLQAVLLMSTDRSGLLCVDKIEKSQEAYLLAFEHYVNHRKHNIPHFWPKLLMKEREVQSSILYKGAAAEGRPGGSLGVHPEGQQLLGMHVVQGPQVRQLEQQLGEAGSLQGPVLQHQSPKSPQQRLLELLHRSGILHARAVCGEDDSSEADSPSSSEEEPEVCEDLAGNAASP
Peroxisome proliferator-activated receptor gamma (Homo sapiens), sequence (P37231 whole entry, looked up, the tested form may be a part): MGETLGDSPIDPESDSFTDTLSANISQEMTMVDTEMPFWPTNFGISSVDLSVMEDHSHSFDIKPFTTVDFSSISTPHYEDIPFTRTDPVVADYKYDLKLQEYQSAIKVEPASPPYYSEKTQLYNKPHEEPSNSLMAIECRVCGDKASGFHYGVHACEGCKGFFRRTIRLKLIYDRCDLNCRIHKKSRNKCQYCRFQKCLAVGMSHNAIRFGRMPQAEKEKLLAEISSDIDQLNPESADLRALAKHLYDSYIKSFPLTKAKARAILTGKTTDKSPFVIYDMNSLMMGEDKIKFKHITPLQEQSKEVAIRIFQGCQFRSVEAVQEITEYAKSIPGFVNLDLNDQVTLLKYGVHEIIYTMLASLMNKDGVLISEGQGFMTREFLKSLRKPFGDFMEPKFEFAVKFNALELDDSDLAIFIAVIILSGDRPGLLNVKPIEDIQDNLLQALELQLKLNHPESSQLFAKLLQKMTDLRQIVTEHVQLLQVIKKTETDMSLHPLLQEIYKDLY
human Vitamin D Receptor (VDR), VDR (gene 7421), sequence (P11473 whole entry, looked up, the tested form may be a part): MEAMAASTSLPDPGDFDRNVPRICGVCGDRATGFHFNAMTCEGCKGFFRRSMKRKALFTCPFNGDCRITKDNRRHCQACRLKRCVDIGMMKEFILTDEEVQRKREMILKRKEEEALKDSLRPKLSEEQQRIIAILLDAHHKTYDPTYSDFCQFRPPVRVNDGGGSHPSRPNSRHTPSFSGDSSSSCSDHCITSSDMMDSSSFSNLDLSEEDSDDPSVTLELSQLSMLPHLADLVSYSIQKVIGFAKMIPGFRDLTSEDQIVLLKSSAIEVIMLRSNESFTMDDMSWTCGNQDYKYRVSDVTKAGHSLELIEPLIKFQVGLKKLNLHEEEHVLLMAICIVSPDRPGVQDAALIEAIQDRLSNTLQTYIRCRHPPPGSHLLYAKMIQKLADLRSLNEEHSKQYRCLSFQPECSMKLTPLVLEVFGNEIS
human RAR-related Orphan Receptor beta (RORb), RORB (gene 6096), sequence (Q92753 whole entry, looked up, the tested form may be a part): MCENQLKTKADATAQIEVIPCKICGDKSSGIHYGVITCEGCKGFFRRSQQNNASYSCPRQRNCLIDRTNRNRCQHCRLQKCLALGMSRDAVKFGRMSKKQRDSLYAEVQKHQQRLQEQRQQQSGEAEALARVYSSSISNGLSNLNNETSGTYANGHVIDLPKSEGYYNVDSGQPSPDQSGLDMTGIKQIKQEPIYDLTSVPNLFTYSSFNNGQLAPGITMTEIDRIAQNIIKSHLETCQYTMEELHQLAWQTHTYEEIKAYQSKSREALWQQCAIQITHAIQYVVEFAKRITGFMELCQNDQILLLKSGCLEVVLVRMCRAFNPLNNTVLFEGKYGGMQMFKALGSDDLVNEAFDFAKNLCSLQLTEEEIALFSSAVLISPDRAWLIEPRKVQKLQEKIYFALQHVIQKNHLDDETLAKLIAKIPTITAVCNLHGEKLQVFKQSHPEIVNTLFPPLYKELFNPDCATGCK
Glucocorticoid receptor (Homo sapiens), sequence (P04150 whole entry, looked up, the tested form may be a part): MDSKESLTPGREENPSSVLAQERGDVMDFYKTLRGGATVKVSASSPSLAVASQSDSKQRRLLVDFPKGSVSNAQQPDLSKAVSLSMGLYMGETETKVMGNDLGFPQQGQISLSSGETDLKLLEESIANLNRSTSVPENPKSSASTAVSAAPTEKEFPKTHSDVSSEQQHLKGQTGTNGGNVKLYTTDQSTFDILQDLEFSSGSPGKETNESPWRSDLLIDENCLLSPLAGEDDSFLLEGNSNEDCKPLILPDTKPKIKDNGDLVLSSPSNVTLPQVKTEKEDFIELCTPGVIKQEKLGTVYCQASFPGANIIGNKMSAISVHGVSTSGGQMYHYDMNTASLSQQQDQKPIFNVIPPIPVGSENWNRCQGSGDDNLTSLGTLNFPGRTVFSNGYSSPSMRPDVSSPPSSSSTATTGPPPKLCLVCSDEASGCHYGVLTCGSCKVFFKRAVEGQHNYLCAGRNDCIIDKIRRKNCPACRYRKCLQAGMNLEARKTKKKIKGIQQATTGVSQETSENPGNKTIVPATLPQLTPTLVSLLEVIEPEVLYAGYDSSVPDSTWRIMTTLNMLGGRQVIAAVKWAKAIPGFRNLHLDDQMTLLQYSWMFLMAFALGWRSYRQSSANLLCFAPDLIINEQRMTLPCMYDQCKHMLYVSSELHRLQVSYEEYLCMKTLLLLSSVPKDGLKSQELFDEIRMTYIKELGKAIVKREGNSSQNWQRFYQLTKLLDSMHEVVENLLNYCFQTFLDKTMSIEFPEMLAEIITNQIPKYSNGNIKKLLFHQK

In the case of `CN(C)c1ccc(C(c2ccccc2)c2ccc(N(C)C)cc2)cc1`, the outcome in test [1], in test [2], in test [3], in test [4], in test [5] and in test [6] was inactive. The AC50 in [7] is 75.8 µM (active).
As to `CCCCn1cc[n+](C)c1`, the molecule was called inactive in test [8], in test [4], in [9], in test [10] and in test [5].
Regarding `CCCCCCC1CCC(=O)O1` (stereo not drawn), the result in test [11], in test [12], in [2], in [3], in [8] and in test [4] was inactive. The molecule was classed as inactive in test [13], in [14], in [15] and in [7].
For `COC(=O)c1ccccc1`, the result in test [11], in test [12], in test [2], in [3], in test [8] and in test [4] was inactive. The result in test [9], in test [13], in test [16], in test [10], in test [5] and in test [15] was inactive. Besides, the call in [6] was inactive.
In the case of `Nc1nnc(-c2ccc([N+](=O)[O-])o2)o1`, the call in [11], in test [12], in [2], in [4], in test [13] and in test [14] was inactive. Further, the molecule was called inactive in test [6].
For `CN1CCCC1`, the outcome in [12], in [1], in test [3], in [17], in test [8] and in [4] was inactive. Also, the call in test [9], in test [10], in test [5] and in test [7] was inactive.
Take `O=C(O)c1cc(Cl)cc(Cl)c1O`: the call in [11], in [12], in [2], in test [3], in test [13] and in test [16] was inactive. Moreover, the result in test [5], in test [15], in test [6], in [7], in [18] and in [19] was inactive. The AC50 in test [14] is 100 µM (active).
Turning to `OCCN(CCO)c1cccc(Cl)c1`, the outcome in test [11], in test [12], in test [1], in [3], in [9] and in test [14] was inactive. Besides, the result in [10] and in test [15] was inactive.
As for `CN(C)CCC(c1ccc(Cl)cc1)c1ccccn1` (stereo not drawn), the outcome in test [2], in [3], in test [4], in test [6], in test [7] and in [18] was inactive. Moreover, in test [19], the outcome was inactive.
Turning to `CCCOCCC`, the result in [11], in [12], in test [1], in test [3], in [20] and in [8] was inactive. Also, the call in test [4], in [9], in [14], in [6] and in test [7] was inactive.
With `O=C1NC(=O)C2CC=CCC12` (stereo not drawn), the molecule was classed as inactive in test [4], in test [13], in test [10], in test [15], in test [6] and in test [7].
Regarding `Brc1ccc(Oc2ccc(Br)cc2)cc1`, the result in test [12], in [1], in [2], in [8], in [13] and in test [10] was inactive. In addition, the call in test [5], in test [15], in test [6], in test [18] and in test [19] was inactive. Also, in test [7], the AC50 is 65.4 µM (active).
For the molecule `C=C1CC[C@H]2C[C@@H]1C2(C)C`, the call in test [11], in [3], in test [8], in test [4], in test [13] and in [14] was inactive. Further, the molecule was classed as inactive in test [10], in test [15] and in test [7].
